# Assay results taken from article PMC11006913.
# Positions count from the first letter of the chain named.
# What was measured:
# Test in all cases: PBM; 200 nM protein, PBS
# Conditions in all cases: dsDNA, one strand shown
# [1] = target: HOXB9 (Homo sapiens, UniProt P17482 171-250, T197M)
# [2] = target: T1, VENTX (Homo sapiens, UniProt O95231 78-163)
# T1 sequence: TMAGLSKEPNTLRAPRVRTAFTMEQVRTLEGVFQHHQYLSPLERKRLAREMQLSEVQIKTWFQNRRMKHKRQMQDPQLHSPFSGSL
# [3] = target: HOXA7 (Homo sapiens, UniProt P31268 116-202)
# [4] = target: T2, PAX4 (Homo sapiens, UniProt O43316 9-242, R200K)
# T2 sequence: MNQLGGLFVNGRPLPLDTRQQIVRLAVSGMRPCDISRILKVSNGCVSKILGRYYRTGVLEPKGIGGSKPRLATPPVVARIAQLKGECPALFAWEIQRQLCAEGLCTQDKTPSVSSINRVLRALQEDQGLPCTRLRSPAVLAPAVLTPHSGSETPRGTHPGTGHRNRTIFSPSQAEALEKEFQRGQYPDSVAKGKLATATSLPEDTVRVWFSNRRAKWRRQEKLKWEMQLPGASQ
# [5] = target: T3, PAX4 (Homo sapiens, UniProt O43316 9-242)
# T3 sequence: T2 sequence with K192R
# [6] = target: T4, PAX4 (Homo sapiens, UniProt O43316 9-242, F177V)
# T4 sequence: T2 sequence with F169V, K192R
# [7] = target: T5, PAX4 (Homo sapiens, UniProt O43316 9-242, F177Y)
# T5 sequence: T2 sequence with F169Y, K192R
# [8] = target: T6, PAX4 (Homo sapiens, UniProt O43316 9-242, R227W)
# T6 sequence: T2 sequence with K192R, R219W
# [9] = target: HOXA7 (Homo sapiens, UniProt P31268 116-202, W177C)
# [10] = target: VAX1 (Homo sapiens, UniProt Q5SQQ9 86-172)
# [11] = target: HOXA2 (Homo sapiens, UniProt O43364 129-215, Y150S)
# [12] = target: HOXA2 (Homo sapiens, UniProt O43364 129-215)
# [13] = target: HOXC9 (Homo sapiens, UniProt P31274 178-260, K195R)
# [14] = target: HOXC9 (Homo sapiens, UniProt P31274 178-260)
# [15] = target: HOXC9 (Homo sapiens, UniProt P31274 178-260, R193K)
# [16] = target: HOXC9 (Homo sapiens, UniProt P31274 178-260, R222W)
# [17] = target: HOXC10 (Homo sapiens, UniProt Q9NYD6 254-340, K271E)
# [18] = target: HOXB9 (Homo sapiens, UniProt P17482 171-250, R186Q)
# Chain of HOXB9 (Homo sapiens, UniProt P17482 171-250, R186Q) (P17482 171-250 R186Q): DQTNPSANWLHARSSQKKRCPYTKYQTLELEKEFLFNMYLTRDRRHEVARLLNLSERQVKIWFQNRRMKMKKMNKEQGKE
# Chain of HOXA7 (Homo sapiens, UniProt P31268 116-202) (P31268 116-202): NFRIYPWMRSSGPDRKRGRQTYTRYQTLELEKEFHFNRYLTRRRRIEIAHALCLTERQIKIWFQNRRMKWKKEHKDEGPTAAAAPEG
# Chain of HOXB9 (Homo sapiens, UniProt P17482 171-250, T197M) (P17482 171-250 T197M): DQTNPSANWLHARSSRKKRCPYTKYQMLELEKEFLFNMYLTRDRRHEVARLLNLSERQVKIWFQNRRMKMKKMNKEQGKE
# Chain of HOXA2 (Homo sapiens, UniProt O43364 129-215, Y150S) (O43364 129-215 Y150S): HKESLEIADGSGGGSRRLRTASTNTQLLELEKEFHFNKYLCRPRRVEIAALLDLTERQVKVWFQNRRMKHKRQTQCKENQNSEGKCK
# Chain of HOXC10 (Q9NYD6 254-340 K271E): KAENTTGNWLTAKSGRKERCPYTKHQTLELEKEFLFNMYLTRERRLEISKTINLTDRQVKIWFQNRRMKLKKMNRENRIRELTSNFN
# Chain of HOXA7 (Homo sapiens, UniProt P31268 116-202, W177C) (P31268 116-202 W177C): as the sequence (P31268 116-202) above, with W62C counted along it
# Chain of HOXA2 (Homo sapiens, UniProt O43364 129-215) (O43364 129-215): as the sequence (O43364 129-215 Y150S) above, with S22Y counted along it
# Chain of VAX1 (Q5SQQ9 86-172): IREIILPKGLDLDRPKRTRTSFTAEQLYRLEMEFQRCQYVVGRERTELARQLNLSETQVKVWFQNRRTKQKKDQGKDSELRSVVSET
# Chain of HOXC9 (Homo sapiens, UniProt P31274 178-260, R222W) (P31274 178-260 R222W): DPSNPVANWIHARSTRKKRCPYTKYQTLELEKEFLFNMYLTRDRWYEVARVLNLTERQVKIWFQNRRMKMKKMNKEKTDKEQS
# Chain of HOXC9 (Homo sapiens, UniProt P31274 178-260) (P31274 178-260): as the sequence (P31274 178-260 R222W) above, with W45R counted along it
# Chain of HOXC9 (Homo sapiens, UniProt P31274 178-260, R193K) (P31274 178-260 R193K): as the sequence (P31274 178-260 R222W) above, with R16K, W45R counted along it
# Chain of HOXC9 (Homo sapiens, UniProt P31274 178-260, K195R) (P31274 178-260 K195R): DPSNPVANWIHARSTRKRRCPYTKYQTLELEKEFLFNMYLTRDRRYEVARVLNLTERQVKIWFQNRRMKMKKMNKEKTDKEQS
sequence,measurement,setting,value
AATTAATC,binding signal,[1],"10 upbm affinity estimate (log intensity, higher = more binding, comparable within an allelic series)"
same,binding signal,[2],"12.3 upbm affinity estimate (log intensity, higher = more binding, comparable within an allelic series)"
same,binding signal,[3],"11.3 upbm affinity estimate (log intensity, higher = more binding, comparable within an allelic series)"
same,binding signal,[4],"11.9 upbm affinity estimate (log intensity, higher = more binding, comparable within an allelic series)"
same,binding signal,[5],"12.4 upbm affinity estimate (log intensity, higher = more binding, comparable within an allelic series)"
same,binding signal,[6],"10.7 upbm affinity estimate (log intensity, higher = more binding, comparable within an allelic series)"
same,binding signal,[7],"11.2 upbm affinity estimate (log intensity, higher = more binding, comparable within an allelic series)"
same,binding signal,[8],"11 upbm affinity estimate (log intensity, higher = more binding, comparable within an allelic series)"
same,binding signal,[9],"8.73 upbm affinity estimate (log intensity, higher = more binding, comparable within an allelic series)"
GGCAGGCC,binding signal,[4],"9.11 upbm affinity estimate (log intensity, higher = more binding, comparable within an allelic series)"
same,binding signal,[5],"9.17 upbm affinity estimate (log intensity, higher = more binding, comparable within an allelic series)"
same,binding signal,[6],"9.13 upbm affinity estimate (log intensity, higher = more binding, comparable within an allelic series)"
same,binding signal,[7],"9.09 upbm affinity estimate (log intensity, higher = more binding, comparable within an allelic series)"
same,binding signal,[8],"9.12 upbm affinity estimate (log intensity, higher = more binding, comparable within an allelic series)"
CAATTACC,binding signal,[3],"11.4 upbm affinity estimate (log intensity, higher = more binding, comparable within an allelic series)"
same,binding signal,[10],"12.8 upbm affinity estimate (log intensity, higher = more binding, comparable within an allelic series)"
same,binding signal,[9],"8.84 upbm affinity estimate (log intensity, higher = more binding, comparable within an allelic series)"
CAATTAGC,binding signal,[2],"13.1 upbm affinity estimate (log intensity, higher = more binding, comparable within an allelic series)"
same,binding signal,[3],"11.3 upbm affinity estimate (log intensity, higher = more binding, comparable within an allelic series)"
same,binding signal,[4],"11.6 upbm affinity estimate (log intensity, higher = more binding, comparable within an allelic series)"
same,binding signal,[5],"12.2 upbm affinity estimate (log intensity, higher = more binding, comparable within an allelic series)"
same,binding signal,[6],"10.3 upbm affinity estimate (log intensity, higher = more binding, comparable within an allelic series)"
same,binding signal,[7],"10.8 upbm affinity estimate (log intensity, higher = more binding, comparable within an allelic series)"
same,binding signal,[10],"13.5 upbm affinity estimate (log intensity, higher = more binding, comparable within an allelic series)"
same,binding signal,[8],"10.8 upbm affinity estimate (log intensity, higher = more binding, comparable within an allelic series)"
same,binding signal,[11],"10.7 upbm affinity estimate (log intensity, higher = more binding, comparable within an allelic series)"
same,binding signal,[9],"8.77 upbm affinity estimate (log intensity, higher = more binding, comparable within an allelic series)"
same,binding signal,[12],"12.6 upbm affinity estimate (log intensity, higher = more binding, comparable within an allelic series)"
AACAATTA,binding signal,[3],"11.2 upbm affinity estimate (log intensity, higher = more binding, comparable within an allelic series)"
same,binding signal,[9],"8.96 upbm affinity estimate (log intensity, higher = more binding, comparable within an allelic series)"
CCCTACGG,binding signal,[13],"9.6 upbm affinity estimate (log intensity, higher = more binding, comparable within an allelic series)"
same,binding signal,[2],"8.36 upbm affinity estimate (log intensity, higher = more binding, comparable within an allelic series)"
same,binding signal,[14],"9.63 upbm affinity estimate (log intensity, higher = more binding, comparable within an allelic series)"
same,binding signal,[15],"9.67 upbm affinity estimate (log intensity, higher = more binding, comparable within an allelic series)"
same,binding signal,[16],"9.62 upbm affinity estimate (log intensity, higher = more binding, comparable within an allelic series)"
TAATTAGA,binding signal,[1],"10.1 upbm affinity estimate (log intensity, higher = more binding, comparable within an allelic series)"
same,binding signal,[2],"13 upbm affinity estimate (log intensity, higher = more binding, comparable within an allelic series)"
same,binding signal,[3],"11.5 upbm affinity estimate (log intensity, higher = more binding, comparable within an allelic series)"
same,binding signal,[4],"12.2 upbm affinity estimate (log intensity, higher = more binding, comparable within an allelic series)"
same,binding signal,[5],"12.8 upbm affinity estimate (log intensity, higher = more binding, comparable within an allelic series)"
same,binding signal,[6],"11 upbm affinity estimate (log intensity, higher = more binding, comparable within an allelic series)"
same,binding signal,[17],"11.8 upbm affinity estimate (log intensity, higher = more binding, comparable within an allelic series)"
same,binding signal,[7],"11.5 upbm affinity estimate (log intensity, higher = more binding, comparable within an allelic series)"
same,binding signal,[10],"13.8 upbm affinity estimate (log intensity, higher = more binding, comparable within an allelic series)"
same,binding signal,[8],"11.5 upbm affinity estimate (log intensity, higher = more binding, comparable within an allelic series)"
same,binding signal,[11],"11 upbm affinity estimate (log intensity, higher = more binding, comparable within an allelic series)"
same,binding signal,[9],"8.87 upbm affinity estimate (log intensity, higher = more binding, comparable within an allelic series)"
same,binding signal,[12],"13.1 upbm affinity estimate (log intensity, higher = more binding, comparable within an allelic series)"
TAATTGCA,binding signal,[1],"10.2 upbm affinity estimate (log intensity, higher = more binding, comparable within an allelic series)"
same,binding signal,[3],"11.6 upbm affinity estimate (log intensity, higher = more binding, comparable within an allelic series)"
same,binding signal,[17],"11.8 upbm affinity estimate (log intensity, higher = more binding, comparable within an allelic series)"
same,binding signal,[11],"11 upbm affinity estimate (log intensity, higher = more binding, comparable within an allelic series)"
same,binding signal,[9],"8.79 upbm affinity estimate (log intensity, higher = more binding, comparable within an allelic series)"
same,binding signal,[12],"12.3 upbm affinity estimate (log intensity, higher = more binding, comparable within an allelic series)"
CCAATTAA,binding signal,[1],"10 upbm affinity estimate (log intensity, higher = more binding, comparable within an allelic series)"
same,binding signal,[2],"12.9 upbm affinity estimate (log intensity, higher = more binding, comparable within an allelic series)"
same,binding signal,[3],"11.5 upbm affinity estimate (log intensity, higher = more binding, comparable within an allelic series)"
same,binding signal,[4],"11.8 upbm affinity estimate (log intensity, higher = more binding, comparable within an allelic series)"
same,binding signal,[5],"12.3 upbm affinity estimate (log intensity, higher = more binding, comparable within an allelic series)"
same,binding signal,[6],"10.6 upbm affinity estimate (log intensity, higher = more binding, comparable within an allelic series)"
same,binding signal,[17],"11.9 upbm affinity estimate (log intensity, higher = more binding, comparable within an allelic series)"
same,binding signal,[7],"11.1 upbm affinity estimate (log intensity, higher = more binding, comparable within an allelic series)"
same,binding signal,[10],"13 upbm affinity estimate (log intensity, higher = more binding, comparable within an allelic series)"
same,binding signal,[18],"11.4 upbm affinity estimate (log intensity, higher = more binding, comparable within an allelic series)"
same,binding signal,[16],"11.1 upbm affinity estimate (log intensity, higher = more binding, comparable within an allelic series)"
same,binding signal,[8],"11 upbm affinity estimate (log intensity, higher = more binding, comparable within an allelic series)"
same,binding signal,[11],"10.8 upbm affinity estimate (log intensity, higher = more binding, comparable within an allelic series)"
same,binding signal,[9],"8.83 upbm affinity estimate (log intensity, higher = more binding, comparable within an allelic series)"
same,binding signal,[12],"12.2 upbm affinity estimate (log intensity, higher = more binding, comparable within an allelic series)"
